The target in assay [1] is Lysosomal acid glucosylceramidase (Homo sapiens) (UniProt P04062). As to the kind of experiment: Glucocerebrosidase-p2 (AID 348; in the data active = potency below about 10 µM; also: potency is read from the fitted curve at half-maximal effect). The settings on record: purified GBA, blue fluorogenic substrate, 40 min. The procedure, abridged:
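Compounds titrated from 0.6 nM upwards against 0.2 nM enzyme in pH 5.9 citric acid/KH2PO4, taurocholate, tween-20; blue fluorogenic substrate 80 uM, 40 min room temperature, stopped and read Ex 365/Em 440 for AC50.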

Assay [2] can be described thus: AP1 Signaling Pathway (AID 357; active = well fitted curve in either direction with a large enough effect, not every such curve was filed as active; also: % is scaled to controls: 0 for no effect and ±100 for the full control effect). The settings on record: ME-180 AP-1-bla reporter, EGF-induced, beta-lactamase ratio, 5 h; at 7.69 µM (top of the series) unless noted. The procedure, abridged: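 Cells are seeded overnight, exposed to compound titrations and an EC50 level of EGF for 5 hours at 37 °C, then loaded with CCF4 dye for 2.5 hours. Beta-lactamase activity under the AP-1 element is read as a blue/green ratio.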

Assay [3] deals with Cytochrome P450 1A2 (Homo sapiens) (UniProt P05177). As to the kind of experiment: p450-cyp1a2 (AID 410; calls by dose curve; also: potency is read from the fitted curve at half-maximal effect). The note with it: recombinant CYP1A2, luciferin-ME demethylation, luminescence; series mostly up to 57 µM. The procedure, abridged: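 20nM CYP1A2 with 100uM Luciferin-ME (at Km) in 100mM KPO4; compound preincubated 10 min, NADPH regeneration added, 60 min at room temperature. Luciferin quantified by luminescence after detection reagent; normalized to 57 uM furafylline.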
Sequence of Cytochrome P450 1A2 (Homo sapiens) (P05177 whole entry, looked up): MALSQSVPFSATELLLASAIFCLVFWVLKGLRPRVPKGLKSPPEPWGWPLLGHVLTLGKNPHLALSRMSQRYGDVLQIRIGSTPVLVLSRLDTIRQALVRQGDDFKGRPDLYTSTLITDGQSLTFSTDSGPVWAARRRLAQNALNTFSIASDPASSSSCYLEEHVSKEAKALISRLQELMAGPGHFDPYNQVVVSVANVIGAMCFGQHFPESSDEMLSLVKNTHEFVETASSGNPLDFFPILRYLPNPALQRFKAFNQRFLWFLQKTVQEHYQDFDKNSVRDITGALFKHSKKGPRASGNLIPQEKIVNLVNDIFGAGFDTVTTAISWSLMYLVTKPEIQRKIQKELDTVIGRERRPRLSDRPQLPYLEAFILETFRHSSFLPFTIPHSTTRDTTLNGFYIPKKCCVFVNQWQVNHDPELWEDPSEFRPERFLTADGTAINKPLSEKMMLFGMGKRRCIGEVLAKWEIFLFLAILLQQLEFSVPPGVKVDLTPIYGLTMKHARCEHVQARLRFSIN

A short description of assay [4]: NFAT Signaling Pathway (AID 444; active = well fitted curve in either direction with a large enough effect, not every such curve was filed as active;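 also: carbachol stimulus at about its EC50 of 1 µM final; % is scaled to controls: 0 for no effect and ±100 for the full control effect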). The settings on record: Jurkat NFAT-bla M1, carbachol, beta-lactamase ratio, 5 h; at 7.69 µM (top of the series) unless noted. The essentials: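 Jurkat cells carrying an NFAT-driven β-lactamase reporter and co-transfected muscarinic M1 receptor were treated with compound plus carbachol (1 uM final, an EC50 level) for 5 h at 37 °C. CCF4 loading followed for 1 h at RT; 460/530 nm ratio gave %activity.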

Assay [5] is described as follows: Stat Signaling Pathway (AID 446; active = well fitted curve in either direction with a large enough effect, not every such curve was filed as active;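 also: ME-180 cervical cancer cells given 40 pM IL-6 alongside compound; SIE-controlled beta-lactamase reporter measured as 460/530 nm FRET emission ratio; % is scaled to controls: 0 for no effect and ±100 for the full control effect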). The note with it: ME-180 SIE beta-lactamase reporter, IL-6 stimulated, 5 h; at 7.69 µM (top of the series) unless noted. The essentials: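 Reporter line: ME-180 cervical carcinoma, SIE-beta-lactamase. Treatment: compound with 40 pM IL-6, 5 hrs, 37 C, in low-serum OPTI-MEM with 10 mM HEPES pH 7.3. Detection: 460/530 nm fluorescence.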

The target of assay [6] is Glucocorticoid receptor (Homo sapiens) (UniProt P04150). As to the kind of experiment: GR-GFP Redistribution (AID 450;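 active = compounds whose dose series gives a full or clear partial fitted curve of increased nuclear translocation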; also: potency is read from the fitted curve at half-maximal effect). The note with it: U2OS GR-GFP nuclear translocation, laser cytometry, 2 h.
Sequence of Glucocorticoid receptor (Homo sapiens) (P04150 whole entry, looked up, the tested form may be a part): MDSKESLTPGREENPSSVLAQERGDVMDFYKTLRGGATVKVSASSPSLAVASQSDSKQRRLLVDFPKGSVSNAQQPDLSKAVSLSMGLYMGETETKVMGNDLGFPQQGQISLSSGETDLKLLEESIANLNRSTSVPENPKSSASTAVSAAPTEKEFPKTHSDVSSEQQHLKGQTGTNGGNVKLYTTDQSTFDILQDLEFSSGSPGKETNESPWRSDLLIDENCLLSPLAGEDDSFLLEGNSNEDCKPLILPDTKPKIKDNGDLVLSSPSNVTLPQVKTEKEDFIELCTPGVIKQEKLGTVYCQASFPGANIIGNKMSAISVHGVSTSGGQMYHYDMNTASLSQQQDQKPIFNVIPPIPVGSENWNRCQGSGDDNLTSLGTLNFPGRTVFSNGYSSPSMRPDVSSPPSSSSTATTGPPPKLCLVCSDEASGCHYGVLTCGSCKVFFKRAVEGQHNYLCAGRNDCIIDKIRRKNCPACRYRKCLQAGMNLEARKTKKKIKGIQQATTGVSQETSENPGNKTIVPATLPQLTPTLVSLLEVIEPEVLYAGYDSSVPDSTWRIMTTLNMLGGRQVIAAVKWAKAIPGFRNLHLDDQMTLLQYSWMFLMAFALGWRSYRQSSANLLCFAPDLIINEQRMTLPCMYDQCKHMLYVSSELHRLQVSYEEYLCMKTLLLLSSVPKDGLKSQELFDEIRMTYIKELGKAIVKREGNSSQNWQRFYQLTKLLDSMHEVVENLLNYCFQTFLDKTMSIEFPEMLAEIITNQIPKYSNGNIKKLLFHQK
The target is the same in assay [7]. In words: GR-EFC Redistribution (AID 451; calls by dose curve; also: potency is read from the fitted curve at half-maximal effect). The note with it: CHO-K1 GR-EFC translocation, beta-gal luminescence, 2 h. The essentials: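 CHO-K1 cells stably expressing nuclear-localized β-gal enzyme acceptor and GR fused C-terminally to the enzyme donor fragment; ligand-driven nuclear translocation restores β-gal by complementation. Compounds titrated up to 46 uM final, 2 h at 37 °C; luminescence read.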

Assay [8] addresses Mitogen-activated protein kinase 10 (Mus musculus) (UniProt Q61831). As to the kind of experiment: JNK3 AlphaScreen Assay (AID 530; active = well fitted curve in either direction with a large enough effect, not every such curve was filed as active;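 also: kinase came from lysate of stimulated human HepG2 cells; signal reports phosphorylation of biotinylated GST-cJun 1-79 at Ser73 with 10 µM ATP; % is scaled to controls: 0 for no effect and ±100 for the full control effect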). The settings on record: JNK3 lysate, c-Jun phosphorylation; series mostly up to 57.1 µM. The procedure, abridged: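 Inhibitors reduce antibody binding to phosphorylated biotin-cJun, lowering AlphaScreen luminescence. Lysates from HepG2 cells pre-activated by IL-1beta plus TNF-alpha supplied JNK3; compounds were titrated.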
(In general: In Alpha technology, singlet oxygen from a donor bead excites a nearby acceptor bead.)

For assay [9], the target named is 3',5'-cyclic-AMP phosphodiesterase 4B (Homo sapiens) (UniProt Q07343). In words: qHTS Assay for Inhibitors of PDE-IV (AID 607; active = well fitted activation curve with a large enough effect in the main read-out, with a control signal flat, not every such curve was filed as active; also: % of control where 0% means no effect). The settings on record: HEK293 ACTOne CNG channel cells, membrane potential fluorescence; series mostly up to 22.9 µM. The essentials: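 Cell-based read-out of cAMP via a modified cyclic nucleotide-gated channel and membrane potential dye (535/590 nm) in HEK293 cells expressing PDE4 endogenously. Compounds tested up to 22.9 uM final; 100 uM RO 20-1724 reference.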
Sequence of 3',5'-cyclic-AMP phosphodiesterase 4B (Homo sapiens) (Q07343 whole entry, looked up): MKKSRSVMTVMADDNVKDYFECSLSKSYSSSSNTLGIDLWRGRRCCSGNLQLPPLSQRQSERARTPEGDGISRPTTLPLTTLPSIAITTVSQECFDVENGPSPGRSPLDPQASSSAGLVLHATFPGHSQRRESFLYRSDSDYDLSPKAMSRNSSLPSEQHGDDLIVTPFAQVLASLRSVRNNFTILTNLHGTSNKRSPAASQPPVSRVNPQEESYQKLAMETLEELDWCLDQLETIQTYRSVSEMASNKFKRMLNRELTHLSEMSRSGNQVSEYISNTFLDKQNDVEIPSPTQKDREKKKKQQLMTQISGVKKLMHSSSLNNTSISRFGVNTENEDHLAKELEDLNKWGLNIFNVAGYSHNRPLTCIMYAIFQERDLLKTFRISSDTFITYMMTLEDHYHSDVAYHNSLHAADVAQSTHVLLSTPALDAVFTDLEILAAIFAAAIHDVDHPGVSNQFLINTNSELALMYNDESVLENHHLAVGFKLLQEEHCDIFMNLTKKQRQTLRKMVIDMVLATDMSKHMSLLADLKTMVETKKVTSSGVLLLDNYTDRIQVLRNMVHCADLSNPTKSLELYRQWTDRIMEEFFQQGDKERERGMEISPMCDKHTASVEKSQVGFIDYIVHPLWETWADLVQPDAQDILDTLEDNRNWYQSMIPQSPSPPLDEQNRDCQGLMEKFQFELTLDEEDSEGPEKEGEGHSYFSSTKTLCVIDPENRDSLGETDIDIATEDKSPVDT
For orientation: In qHTS, concentration-response curves come from the screen itself.

For assay [10], the target named is Cytochrome P450 3A4 (Homo sapiens) (UniProt P08684). In words: qHTS Assay for Inhibitors and Substrates of Cytochrome P450 3A4 (AID 884). Also: potency is read from the fitted curve at half-maximal effect; nearly all actives have a fitted effect of over 50% in size. The note with it: recombinant CYP3A4, Luciferin-PPXE luminescence; series mostly up to 57.1 µM. The procedure, abridged:
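20 nM human CYP3A4 with 25 uM Luciferin-PPXE (at KM) in 200 mM KPO4, preincubated 10 min with compound; NADPH regeneration started a 60 min RT reaction. Luciferin detected by luminescence, normalized to 57 uM ketoconazole as full inhibition.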

For assay [11] the target is unchanged. In words: qHTS Assay for Activators of Cytochrome P450 3A4 (AID 885). Also: nearly all actives have a fitted effect of over 65% in size. The settings on record: recombinant CYP3A4, Luciferin-PPXE luminescence, 60 min; series mostly up to 57.1 µM. The procedure, abridged: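 Signal was normalized against complete inhibition by 57 uM ketoconazole. The reaction used 20nM CYP3A4 with 25uM Luciferin-PPXE, 10-min compound preincubation and a 60-min NADPH-supported step at RT.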

Assay [12] concerns the target Dual specificity protein kinase CLK4 (Homo sapiens) (UniProt Q9HAZ1). As to the kind of experiment: qHTS Assay for Inhibitors of CDC-like Kinase 4 (Kinase-Glo Assay) (AID 1770). Also: % is scaled to controls: 0 for no effect and ±100 for the full control effect; nearly all actives have a fitted effect of over 65% in size. The note with it: recombinant Clk4, Kinase-Glo ATP depletion luminescence; series mostly up to 66.7 µM. The procedure, abridged: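 Clk4 25 nM, RS peptide 100 uM, ATP 1 uM, pH 7.5 Tris, 10 mM MgCl2, 2.5 mM DTT; 4.5 h RT; ATP depletion read by Kinase-Glo luminescence.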

Assay [13] has the same target. As to the kind of experiment: qHTS Assay for Inhibitors of CDC-like Kinase 4 (ADP-Glo Assay) (AID 1771). Also: % is scaled to controls: 0 for no effect and ±100 for the full control effect; nearly all actives have a fitted effect of over 70% in size. The note with it: recombinant CLK4, ADP-Glo luminescence; series mostly up to 80 µM. The essentials:
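25 nM Clk4 with 100 uM RS repeat peptide and 1 uM ATP (final) in buffer with 2 mM MgCl2, 0.5 mM EGTA, 2.5 mM DTT, 0.01% Triton X-100; 1 h at room temperature; ADP-Glo luminescence for ADP formed.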

For assay [14] the target is unchanged. As to the kind of experiment: qHTS Assay for Inhibitors of CDC-like Kinase 4 (ADP-FP Assay) (AID 1795).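 Also: recombinant human CLK4 phosphorylating RS repeat peptide at 1 µM ATP; % is scaled to controls: 0 for no effect and ±100 for the full control effect; nearly all actives have a fitted effect of over 60% in size.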 The settings on record: Transcreener ADP fluorescence polarization; series mostly up to 50 µM. The procedure, abridged: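 Kinase activity was followed as ADP output, converted from fluorescence polarization with a calibration curve. Reactions ran one hour at low ATP (1 uM) with RS peptide substrate.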

For assay [15], the target named is Ubiquitin carboxyl-terminal hydrolase 1 (Homo sapiens) (UniProt O94782). As to the kind of experiment: Inhibitors of USP1/UAF1: Pilot qHTS (AID 504865).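 Also: rhodamine fluorescence freed from ubiquitin-rhodamine substrate followed over time; top concentration of the series differs between compounds; % is scaled to controls: 0 for no effect and ±100 for the full control effect; nearly all actives have a fitted effect of over 35% in size.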 The note with it: purified USP1/UAF1, Ub-rhodamine cleavage fluorescence; series mostly up to 54.9 µM. The procedure, abridged: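 Enzyme-free wells gave the negative control, while test wells held 1nM USP1/UAF1 preincubated with compound for 15 min at room temperature. Ub-Rho at 150nM final started the reaction, and fluorescence at 480/540 nm was recorded kinetically.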
Sequence of Ubiquitin carboxyl-terminal hydrolase 1 (Homo sapiens) (O94782 whole entry, looked up): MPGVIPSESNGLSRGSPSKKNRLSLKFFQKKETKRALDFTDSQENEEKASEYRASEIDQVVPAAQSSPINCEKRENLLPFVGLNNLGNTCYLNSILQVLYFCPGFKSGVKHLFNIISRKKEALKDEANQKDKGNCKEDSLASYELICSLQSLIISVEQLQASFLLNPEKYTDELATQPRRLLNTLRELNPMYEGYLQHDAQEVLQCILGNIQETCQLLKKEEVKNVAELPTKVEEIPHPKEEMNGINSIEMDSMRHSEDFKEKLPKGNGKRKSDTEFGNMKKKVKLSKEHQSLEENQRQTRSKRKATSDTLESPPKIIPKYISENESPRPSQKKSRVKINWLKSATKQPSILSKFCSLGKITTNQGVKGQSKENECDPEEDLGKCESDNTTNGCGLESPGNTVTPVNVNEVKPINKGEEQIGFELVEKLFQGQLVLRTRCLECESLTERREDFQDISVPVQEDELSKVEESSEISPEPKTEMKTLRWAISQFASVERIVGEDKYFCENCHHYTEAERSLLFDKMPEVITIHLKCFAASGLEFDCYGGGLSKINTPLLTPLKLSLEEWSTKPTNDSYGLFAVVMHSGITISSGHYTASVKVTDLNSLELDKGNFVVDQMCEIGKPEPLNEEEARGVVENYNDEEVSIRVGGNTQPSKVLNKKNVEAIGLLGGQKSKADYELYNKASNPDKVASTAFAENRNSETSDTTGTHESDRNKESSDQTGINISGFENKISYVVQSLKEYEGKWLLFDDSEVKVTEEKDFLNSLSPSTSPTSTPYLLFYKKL

Assay [16] is described as follows: Primary qHTS for small molecule stabilizers of the endoplasmic reticulum resident proteome: Secreted ER Calcium Modulated Protein (SERCaMP) assay (AID 1508630). Also: % is scaled to controls: 0 for no effect and ±100 for the full control effect. The settings on record: SH-SY5Y GLuc-SERCaMP (Gaussia luciferase released on ER calcium loss) secretion, thapsigargin, luminescence; series mostly up to 38.4 µM. The procedure, abridged:
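GLuc-SERCaMP-expressing SH-SY5Y cells, pretreated 16 h with compound, are challenged with thapsigargin to empty ER calcium stores; after 4 h, coelenterazine is added directly to the medium and luminescence is imaged.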

The target in assay [17] is Cytochrome P450 2C19 (Homo sapiens) (UniProt P33261). In words: qHTS Assay for Inhibitors and Substrates of Cytochrome P450 2C19 (AID 899). Also: % is scaled to controls: 0 for no effect and ±100 for the full control effect; nearly all actives have a fitted effect of over 60% in size. The note with it: recombinant CYP2C19, luciferin-H EGE luminescence; series mostly up to 57.1 µM. The procedure, abridged:
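NADPH-dependent conversion of Luciferin-H EGE (10uM, at KM) by 5nM enzyme in 50mM KPO4, 60 min at 37C following 10 min compound preincubation. Stopped with luciferin detection buffer; luminescence read after 20 min.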

A number with no mark means an inactive call. Results filed as inconclusive are left out. Active and inactive are the calls of the source. Unless noted, calls follow the shape of the dose curve; as a rule, active = well fitted curve in the direction sought with a large enough effect; inconclusive = small, poorly fitted or top-dose-only effect, or another doubt; inactive = no such curve, though single readings can be large; an effect the other way counts as inactive or inconclusive. A value given as a limit tells only on which side of the number the result lay.

Sequence of Lysosomal acid glucosylceramidase (Homo sapiens) (P04062 whole entry, looked up): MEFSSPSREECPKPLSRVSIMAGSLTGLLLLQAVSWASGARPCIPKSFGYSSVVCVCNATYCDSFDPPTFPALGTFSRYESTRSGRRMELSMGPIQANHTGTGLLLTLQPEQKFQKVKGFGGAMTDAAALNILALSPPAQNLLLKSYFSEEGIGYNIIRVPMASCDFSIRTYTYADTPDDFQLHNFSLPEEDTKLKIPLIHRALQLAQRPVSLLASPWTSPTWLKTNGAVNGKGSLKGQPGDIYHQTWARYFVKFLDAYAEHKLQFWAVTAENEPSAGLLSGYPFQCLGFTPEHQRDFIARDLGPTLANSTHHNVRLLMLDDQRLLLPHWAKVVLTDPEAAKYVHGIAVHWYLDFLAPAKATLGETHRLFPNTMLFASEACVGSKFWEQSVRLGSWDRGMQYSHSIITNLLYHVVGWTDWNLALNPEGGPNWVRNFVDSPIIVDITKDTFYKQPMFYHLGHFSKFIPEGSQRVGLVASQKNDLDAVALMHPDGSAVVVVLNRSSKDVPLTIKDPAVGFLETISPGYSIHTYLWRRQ
Sequence of Dual specificity protein kinase CLK4 (Homo sapiens) (Q9HAZ1 whole entry, looked up): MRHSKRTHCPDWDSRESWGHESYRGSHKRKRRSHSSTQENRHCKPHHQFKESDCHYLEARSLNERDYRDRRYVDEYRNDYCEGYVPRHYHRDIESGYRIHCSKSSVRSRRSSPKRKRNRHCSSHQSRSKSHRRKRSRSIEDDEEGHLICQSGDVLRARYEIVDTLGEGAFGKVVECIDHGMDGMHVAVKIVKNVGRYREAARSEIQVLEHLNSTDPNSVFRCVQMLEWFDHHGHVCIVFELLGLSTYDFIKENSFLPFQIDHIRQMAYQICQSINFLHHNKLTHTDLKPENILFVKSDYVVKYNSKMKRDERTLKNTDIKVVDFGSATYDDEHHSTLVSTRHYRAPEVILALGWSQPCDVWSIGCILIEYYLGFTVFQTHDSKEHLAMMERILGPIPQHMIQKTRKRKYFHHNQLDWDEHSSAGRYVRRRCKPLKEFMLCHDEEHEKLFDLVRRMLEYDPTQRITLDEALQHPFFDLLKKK
Sequence of Cytochrome P450 3A4 (Homo sapiens) (P08684 whole entry, looked up): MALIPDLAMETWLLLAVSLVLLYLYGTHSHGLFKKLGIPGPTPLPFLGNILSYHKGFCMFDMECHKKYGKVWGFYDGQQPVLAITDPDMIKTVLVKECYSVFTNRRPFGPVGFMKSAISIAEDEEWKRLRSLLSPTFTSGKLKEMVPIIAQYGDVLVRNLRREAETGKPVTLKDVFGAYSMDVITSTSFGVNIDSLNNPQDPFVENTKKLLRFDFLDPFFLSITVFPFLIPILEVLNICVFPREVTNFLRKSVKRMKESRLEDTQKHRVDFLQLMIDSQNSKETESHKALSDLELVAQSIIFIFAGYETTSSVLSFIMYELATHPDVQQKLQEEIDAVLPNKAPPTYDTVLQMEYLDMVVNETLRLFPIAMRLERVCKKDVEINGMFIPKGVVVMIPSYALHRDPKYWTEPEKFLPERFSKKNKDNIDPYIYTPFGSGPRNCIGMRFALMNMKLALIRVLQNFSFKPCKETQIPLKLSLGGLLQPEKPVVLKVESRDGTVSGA
Sequence of Cytochrome P450 2C19 (Homo sapiens) (P33261 whole entry, looked up): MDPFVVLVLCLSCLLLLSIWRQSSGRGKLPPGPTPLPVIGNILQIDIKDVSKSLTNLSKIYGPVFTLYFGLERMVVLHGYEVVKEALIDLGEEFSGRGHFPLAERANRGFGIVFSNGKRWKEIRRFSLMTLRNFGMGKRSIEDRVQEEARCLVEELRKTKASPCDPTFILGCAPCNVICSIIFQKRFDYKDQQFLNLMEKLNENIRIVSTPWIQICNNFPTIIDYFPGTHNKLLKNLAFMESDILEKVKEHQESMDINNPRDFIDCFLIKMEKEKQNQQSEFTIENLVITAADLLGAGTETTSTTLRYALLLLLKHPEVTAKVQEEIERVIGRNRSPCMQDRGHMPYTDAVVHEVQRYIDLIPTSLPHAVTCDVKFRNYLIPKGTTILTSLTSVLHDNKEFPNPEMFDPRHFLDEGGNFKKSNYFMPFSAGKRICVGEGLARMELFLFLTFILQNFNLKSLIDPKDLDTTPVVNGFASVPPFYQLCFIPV

As for `c1cc(NC2CC2)nc(-c2ccoc2)n1`, the Potency in assay [1] was over 11.4 µM; in assay [3], 0.251 µM (active); in assay [6], over 46 µM; in assay [7] it was over 46 µM; in assay [10], 5.01 µM (active). For the same molecule, the activity change, negative = inhibition was -10.4% in [2] and -10.6% in assay [4]. Besides, the activity, negative = inhibition in [5] was 14.4%. Besides, the Potency entry in assay [8], in assay [9], in assay [11], in assay [12], in assay [13] and in assay [14] was “inactive” each time. In [15], the Potency entry is “inactive”. Moreover, in assay [16], the result was inactive.

Turning to `COc1ncc2nc(-c3cn(C)c4ccccc34)c(=O)n(C)c2n1`, the Potency in [1] was over 11.4 µM; in assay [3], 1 µM (active); in [6], over 9.22 µM; in assay [7] it was over 46 µM; in [10], 5.01 µM (active). Besides, the activity change, negative = inhibition in assay [2] was 4.21%; in [4] it was 11.4%. Moreover, the activity, negative = inhibition in assay [5] was 7.15%. The Potency entry in assay [8], in [9], in assay [11], in assay [17], in assay [12] and in assay [13] was “inactive” throughout. Further, the Potency entry in assay [14] and in [15] was “inactive” in each case. Also, the outcome in assay [16] was inactive.

Regarding `CNc1ncncc1-c1ccccc1C(F)(F)F`, the Potency was over 11.4 µM in assay [1], over 46 µM in [6], over 46 µM in assay [7] and 0.794 µM (active) in assay [10]. Besides, the activity change, negative = inhibition in assay [2] is 2.43%; in assay [4], 11.4%. In addition, the Potency entry in assay [3], in [8], in assay [9], in assay [11], in [12] and in assay [13] was “inactive” throughout. Further, the Potency result in assay [14] and in assay [15] was “inactive” in each case. For the same molecule, the activity, negative = inhibition in assay [5] was 22.6%. In addition, the result in [16] was inactive.

As to `COc1ncc2nc(-c3ccc(F)cc3)c(=O)n(Cc3ccc(F)cc3)c2n1`, the Potency in assay [1] is over 11.4 µM; in assay [3], 1.58 µM (active); in [6], over 9.22 µM; in assay [7] it was over 46 µM; in [10], 3.16 µM (active). The activity change, negative = inhibition in assay [2] is 1.72%; in [4], -1.74%. In addition, in assay [5], the activity, negative = inhibition is -13.2%. Moreover, the Potency entry in [8], in assay [9], in [11], in assay [12], in assay [13] and in [14] was “inactive” each time. Further, the Potency entry in assay [15] is “inactive”. For the same molecule, the outcome in [16] was inactive.

On to `COc1ncc2nc(-c3cn(C)c4ccccc34)c(=O)n(CCC#N)c2n1`, for which the Potency in assay [1] is over 11.4 µM; in assay [3] it was 5.01 µM (active); in assay [6] it was over 9.22 µM; in [7], over 46 µM; in assay [10], 6.31 µM (active). The activity change, negative = inhibition in assay [2] was -17.8%; in assay [4], -2.23%. The activity, negative = inhibition in assay [5] is -7.24%. In addition, the Potency entry in assay [8], in assay [9], in assay [11], in [12], in [13] and in [14] was “inactive” each time. The Potency entry in assay [15] is “inactive”. The result in [16] was inactive.

The record behind these values is PubChem BioAssay (NCATS).
